The full ranking holds about 1,100 compounds; the median of “Wnt reporter firefly/Renilla luciferase ratio relative to plate median” is about 1.1, and the highest 2% start at about 1.6. What follows is part of a selection rich in the highest values, with near analogues and random picks from the rest.
Tested on: HEK293T (UBE3A T485A transfected, BAR Wnt reporter)
Assay: Wnt reporter firefly/Renilla luciferase ratio relative to plate median (fold (linear ratio)); higher = more Wnt/beta-catenin reporter activation
Details: 24 h
How it was run: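 Chemicals at 0.01–100 uM were left on transfected HEK293T cells for 24 h, after a four-hour wait following transfection. The cells held a BAR firefly luciferase Wnt reporter, TK-Renilla and an expression plasmid. Wnt activity, as the firefly/Renilla ratio from a Dual-Glo luciferase readout, and cell health, as raw Renilla, were median-centred within each plate. Results average four biological replicates.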

Compound | Wnt reporter firefly/Renilla luciferase ratio (concentration: 0.1 uM) | Wnt reporter firefly/Renilla luciferase ratio (concentration: 1 uM) | Wnt reporter firefly/Renilla luciferase ratio (concentration: 10 uM) | Wnt reporter firefly/Renilla luciferase ratio (concentration: 100 uM) | Wnt reporter firefly/Renilla luciferase ratio (concentration: 0.01 uM)
CCOC(N)=O [Urethane] | 1.05 | 0.955 | 1.11 | 1.3 | 
CCCCOC(=O)c1ccccc1 [Butyl benzoate] | 1.4 | 0.911 | 1.09 | 1.11 | 
CCCC(CCC)C(=O)O [Valproic acid] | 0.995 | 1.01 | 1.14 | 1.69 | 1.2
COc1c(N2CC3CCCNC3C2)c(F)cc2c(=O)c(C(=O)O)cn(C3CC3)c12 (configuration not stated) [Moxifloxacin] | 1.02 | 1.07 | 0.95 | 0.752 | 0.907
CCOCCO [2-Ethoxyethanol] | 1.04 | 1.01 | 1.18 | 1.25 | 
CC(C)(c1ccc(O)cc1)c1ccc(O)cc1 [Bisphenol A] | 1.13 | 1.05 | 0.924 | 0.302 | 1.09
